Reference: PubChem BioAssay (NCI)
Values joined by “and” are separate entries in the source; they are usually repeats but may differ in a detail not shown here. Equal values may be shown once. The panel holds about 83,000 compounds, 20% with a hit somewhere; the sample as a whole holds those more often.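 Method: cells in 96-well plates; compound added at one concentration; 48 h incubation; percent growth measured; values under 10 scored active.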 Unmarked numbers belong to inactive results. Active and inactive are the calls of the source.

test system: MDA-MB-468 breast; assay: NCI-60 one-dose screen, 48 h (100 = growth as untreated, 0 = no growth, -100 = all killed); settings: 10 µM unless noted

Row | SMILES | growth
1 | CN1CCN(c2ccc(NC(=O)Nc3ccc4c(ccn4-c4cccc(C(N)=O)n4)c3)cc2C(F)(F)F)CC1 | 42.8%
2 | O=C1c2ccccc2CN1c1ccccc1 | 101%
3 | O=C(NC1CC1)c1ccc(-c2nc3ccc4[nH]ncc4c3c3c2CCCC3)cc1 | 8.81% (active)
4 | Cc1ccc(/C=C/C(=O)c2ccc(-n3cc(CN4CCN(c5cc6c(cc5F)c(=O)c(C(=O)O)cn6C5CC5)CC4)nn3)cc2)cc1 | 77.1%
5 | CCCCCc1c(C)[nH]c(/C=C2\N=C(c3ccc[nH]3)C=C2Oc2ccc(Cl)cc2)c1C | -16.4% [100 µM] (active)
6 | O=C(c1nc2ccccc2[nH]1)C1C(c2cccc([N+](=O)[O-])c2)C2CC3CCCCC3N2[C@@]12C(=O)Nc1cc(Cl)ccc12 (stereo not given in full) | 1.53% (active)
7 | CC1=CC(=O)c2cccc(NC3=NCCO3)c21 | 107%
8 | O=C(CCn1c[n+](CC(=O)c2ccc(F)cc2)c2ccccc21)Nc1cccc2cccnc12 | -15.5% (active)
9 | COc1cc2ncnc(Nc3ccc4c(cnn4C(=O)Nc4ccccc4)c3)c2cc1OC | 52%
10 | N#C/C(=C\c1ccc(-c2ccccc2)o1)c1nc(-c2ccco2)cs1 | -32.4% (active)
11 | CC#CC#Cc1cccc(=O)o1 | 29.3%
12 | NC(N)=NS(=O)(=O)c1ccc(Nc2ccc3nnc(-c4ccncc4)n3n2)cc1 | 96.6%
13 | Clc1ccc(CN2COc3c(ccc4cccnc34)C2)cc1Cl | -71.9% (active)
14 | C#CCN(C)Cc1ccccc1 | 96.1% and 122%
15 | CCCCCCCCNC(C)C(O)c1ccc(SC(C)C)cc1 (stereo not given) | 17.6%
16 | COc1ccc(/C(=C(\c2ccccc2)[N+](=O)[O-])c2ccc(OCCN3CCCC3)cc2)cc1 | 68.1%
17 | CCN(CC)CCCC(C)Nc1cnc(C(=O)Nc2cc(C)cc3cccnc23)cn1 (stereo not given) | 9.36% (active)
18 | O=C(NCc1ccccc1O)c1cccc2ccccc12 | 84.9%
19 | Cc1nc2n(c(=O)c1CCN1CCC(c3noc4cc(F)ccc34)CC1)CCC[C@@H]2O | 100%
20 | O=C1OCC2=C1C(c1ccccc1)c1cc3c(cc1N2CCO)OCCO3 (stereo not given) | -63.7% (active)

Row | SMILES | growth
21 | O=C(O)C1CSC(c2ccccc2)N1 (stereo not given) | 96.7%
22 | CNc1nc(S(=O)c2ccc(C#N)cc2)nc2ccccc12 (stereo not given) | -4.09% (active)
23 | COc1ccc2nc3cc(Cl)ccc3c(N3CCN(c4nccc(Nc5ccc(Cl)cc5)n4)CC3)c2c1 | 82.8%
24 | Cc1ccc(C(=O)/C(=C\c2ccc([N+](=O)[O-])cc2)S(=O)Cc2ccc(Cl)cc2)cc1 (stereo not given) | 24.3%
25 | Cc1c(Cc2ccccc2)c(=O)oc2c(C)c(OCC(=O)n3nc(C#N)cc3N)ccc12 | 114%
26 | O=C(/C=C/c1ccc(C(F)(F)F)cc1)Nc1ccc(C=C2c3ccccc3C(=O)c3ccccc32)cc1 | 33.5%
27 | CCOC(=O)c1sc2nc(-c3cc(OC)c(OC)c(OC)c3)nc(N3CCOCC3)c2c1C | 11.3%
28 | C#Cc1nc(C2=C(C)/C(=N/OCc3ccccc3)CC2)cs1 | 54.5%
29 | CNC(=O)c1cc(Oc2ccc(NC(=O)Nc3ccc(Cl)c(OC(F)(F)F)c3)c(F)c2)ccn1 | 14.7%
30 | CN1CCN(Cc2occc(=O)c2O)CCN(C)CCN(Cc2occc(=O)c2O)CC1 | 111% and 87.9%
31 | Nc1c(CNCc2nnn(Cc3ccccc3)c2N)nnn1Cc1ccccc1 | 100%
32 | COc1cccc(-c2nn(-c3ccccc3)cc2-c2ccnc(NCCCO)c2)c1 | 23.8%
33 | CCN(CC)CCCNc1nccc2ccc(Cl)cc12 | 97.5%
34 | CNC(=O)c1cc(Oc2ccc(NC(=O)c3[nH]c(SC)nc3-c3ccc(F)cc3)cc2)ccn1 | 70.9%
35 | NS(=O)(=O)c1ccc(Nc2nc(N/N=C/c3ccc4c(c3)OCO4)nc(Nc3ccccc3)n2)cc1 | 46.4%
36 | Nc1ccc(S(=O)(=O)Nc2ncccn2)cc1 | 109%
37 | CC(N)C(Cc1ccc(Cl)cc1)c1ccc(Cl)cc1 (stereo not given) | 41.6%
38 | O=C1c2cccc3cccc(c23)C(=O)N1N1C(=O)c2cccc3c(N4CCNCC4)ccc(c23)C1=O | 91%
39 | C/C(=N/NC(=O)Cn1c2ccccc2c2ccncc21)c1cccs1 | 105%
40 | CCN(CC)CCOc1ccc(C(=C(C)Cc2ccc(OC)cc2)c2ccc(OCCN(CC)CC)cc2)cc1 | -25.4% (active)
